p97 ATPase inh: human p97 ATPase inhibition; 0.42% of 220,000 active; AID 1481; inhibition, % at 8 µM; recombinant p97 ATPase, Kinase-Glo ATP luminescence, 3 h; in the data active = inhibition above about 15%;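 note: 0% = DMSO vehicle and 100% = wells lacking enzyme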
Target sequence (P55072 whole entry, looked up): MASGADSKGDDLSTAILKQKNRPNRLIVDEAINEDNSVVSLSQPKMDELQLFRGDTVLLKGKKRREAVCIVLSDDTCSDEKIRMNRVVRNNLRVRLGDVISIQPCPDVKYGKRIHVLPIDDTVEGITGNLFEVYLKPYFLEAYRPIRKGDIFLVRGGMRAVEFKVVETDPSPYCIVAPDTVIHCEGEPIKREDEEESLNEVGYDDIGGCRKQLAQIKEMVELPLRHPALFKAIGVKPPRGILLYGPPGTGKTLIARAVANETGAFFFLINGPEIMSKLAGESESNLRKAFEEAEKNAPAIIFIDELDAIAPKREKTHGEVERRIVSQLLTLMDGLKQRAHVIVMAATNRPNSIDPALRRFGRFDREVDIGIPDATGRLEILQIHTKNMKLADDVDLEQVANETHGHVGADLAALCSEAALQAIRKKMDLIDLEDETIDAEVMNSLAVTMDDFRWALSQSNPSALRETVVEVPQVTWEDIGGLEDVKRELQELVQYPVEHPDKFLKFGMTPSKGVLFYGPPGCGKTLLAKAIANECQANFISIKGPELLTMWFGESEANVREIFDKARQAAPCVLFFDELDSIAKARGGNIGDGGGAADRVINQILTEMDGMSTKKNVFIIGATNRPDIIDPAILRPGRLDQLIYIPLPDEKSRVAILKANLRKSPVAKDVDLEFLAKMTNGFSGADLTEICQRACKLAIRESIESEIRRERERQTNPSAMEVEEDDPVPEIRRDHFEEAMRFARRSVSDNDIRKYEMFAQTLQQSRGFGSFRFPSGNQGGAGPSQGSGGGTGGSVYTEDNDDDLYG
PHOSPHO1 inh: inhibitors of human PHOSPHO1 phosphatase | Q8TCT1 | recombinant PHOSPHO1, absorbance phosphatase assay | inhibition, % at 13.3 µM | 1.1% of 290,000 active; in the data active = inhibition above about 60%
UBC9 SUMO inh: SUMOylation inhibition | P63279 | HTRF SUMOylation assay, SAE1/SAE2 + UBC9, in vitro | inhibition, % at 35 µM | 0.36% of 290,000 active; in the data active = inhibition above about 50%, passing the limit was not always enough
M18AAP inhibitor: blocks P. falciparum M18 aspartyl aminopeptidase; recombinant PfM18AAP, H-Glu-NHMec fluorogenic cleavage; inhibition, % at 7.35 µM; 1.2% of 290,000 active; AID 1822;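 active = inhibition above the campaign mean inhibition over all tested compounds plus 3 SD, cut at about 28% in these data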;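 note: 0% = plate median of test compound wells and 100% = 2 mM ZnCl2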
HDAC3 inh: inhibitors of human histone deacetylase 3; recombinant HDAC3, fluorogenic peptide/trypsin coupled, fluorescence; AID 2718; O15379; 0.15% of 320,000 active; inhibition, % at 8.3 µM; in the data active = inhibition above about 26%, passing the limit was not always enough
G6PDH counter: L. mesenteroides G6PDH inhibition counter-screen; Purified L. mesenteroides G6PDH, diaphorase/resazurin coupled fluorescence, 45 min; inhibition, % at 5 µM; 0.12% of 200,000 active; AID 1020; in the data active = inhibition above about 50%
* hit, by the source's call. Shown are actives, neighbours in structure and some others; about 2.5% of the full set was active somewhere.

Results for CCOC(=O)CNC(=O)c1cccnc1 ?
p97 ATPase inh: 3.3; PHOSPHO1 inh: -0.7; UBC9 SUMO inh: 15.9; M18AAP inhibitor: -1.8; HDAC3 inh: -9.5; G6PDH counter: 0.3

How did COc1ccc(-c2csc(NC(=O)CS(=O)(=O)c3ccc(F)cc3)n2)cc1OC do in these assays?
HDAC3 inh: -0.6

How did Cc1cccc2cc(C(c3nnnn3C3CCCC3)N3CCOCC3)c(=O)[nH]c12 (configuration not stated) do in these assays?
p97 ATPase inh: 0.9; PHOSPHO1 inh: 85.6*; UBC9 SUMO inh: 33.5; M18AAP inhibitor: 1.1; HDAC3 inh: -0.5; G6PDH counter: 8.6

What do the screens show for `O=C(COc1cccc(C(F)(F)F)c1)NNC(=O)Cn1c(=O)cnc2ccccc21`?
HDAC3 inh: 2.2

What do the screens show for `Cc1cc(C)n(CCN(C)C(=O)C2CCC(=O)N(CCc3cccc(F)c3)C2)n1` (configuration not stated)?
PHOSPHO1 inh: 64.0*; M18AAP inhibitor: 0.6; HDAC3 inh: -8.8

How did CCCCC[n+]1ccn(C2=C([O-])c3ccccc3C(=O)/C2=N\S(=O)(=O)c2ccccc2)c1 do in these assays?
p97 ATPase inh: 3.3; PHOSPHO1 inh: 25.4; UBC9 SUMO inh: -19.3; M18AAP inhibitor: 1.0; HDAC3 inh: 8.0; G6PDH counter: 54.9*

How did CC(=O)c1ccc(NC(=O)c2ccc3nc(-c4ccco4)c(-c4ccco4)nc3c2)cc1 do in these assays?
p97 ATPase inh: 1.0; PHOSPHO1 inh: 97.9*; UBC9 SUMO inh: 91.8*; M18AAP inhibitor: 7.0; HDAC3 inh: 7.4; G6PDH counter: 22.5

Results for Cc1cccc(-c2ncc(CN3CCCC(CO)(Cc4ccccc4C)C3)cn2)c1 (configuration not stated) ?
p97 ATPase inh: 0.3; PHOSPHO1 inh: 23.9; UBC9 SUMO inh: 1.4; M18AAP inhibitor: 2.5; HDAC3 inh: 3.6; G6PDH counter: 9.3

How did COc1cccc(OC)c1C(=O)NC(=O)Nc1c(F)cc(F)cc1F do in these assays?
p97 ATPase inh: 4.8; PHOSPHO1 inh: 46.0; UBC9 SUMO inh: 6.0; M18AAP inhibitor: -0.9; HDAC3 inh: -1.0

Results for N#C/C(=C\c1ccc(C(=O)O)cc1)c1nc2sc3c(c2c(=O)[nH]1)CCCC3 ?
p97 ATPase inh: 14.1; PHOSPHO1 inh: 2.8; UBC9 SUMO inh: 59.5*; M18AAP inhibitor: 10.5

What do the screens show for `Cn1c(=O)c2c(nc(Br)n2CCCc2ccccc2)n(C)c1=O`?
p97 ATPase inh: 1.7; PHOSPHO1 inh: 20.1; UBC9 SUMO inh: 11.6; M18AAP inhibitor: -18.1; HDAC3 inh: 9.4; G6PDH counter: 6.2

What do the screens show for `CCOC(=O)CSc1nc2c(sc(=S)n2-c2ccccc2OC)c(=O)n1-c1ccccc1OC`?
PHOSPHO1 inh: 14.0; UBC9 SUMO inh: -0.3; M18AAP inhibitor: -1.3; HDAC3 inh: 5.7

Results for Cc1ccc(/C=C2\SC(=S)N(c3cccnc3)C2=O)o1 ?
p97 ATPase inh: 6.8; PHOSPHO1 inh: -2.8; UBC9 SUMO inh: 69.6; M18AAP inhibitor: 31.3*; HDAC3 inh: 9.4

Results for CCc1sc(C(=O)NCCCn2ccnc2)cc1Br ?
PHOSPHO1 inh: -11.0; UBC9 SUMO inh: 3.6; M18AAP inhibitor: 3.1; HDAC3 inh: -0.7

How did COc1ccc(COC(=O)C2CCN(C(=O)c3ccc(Cl)cc3)CC2)cc1F do in these assays?
HDAC3 inh: 7.9

How did O=C(CSc1n[nH]c(=O)n1C1CC1)NCc1ccccc1 do in these assays?
p97 ATPase inh: -3.6; PHOSPHO1 inh: -0.8; UBC9 SUMO inh: 8.1; M18AAP inhibitor: -13.4; HDAC3 inh: 1.4

How did CC(=O)N1CC(C)Oc2ccc(S(=O)(=O)NC(CC(=O)O)c3ccccc3C)cc21 (configuration not stated) do in these assays?
PHOSPHO1 inh: 64.9*; UBC9 SUMO inh: 5.1; M18AAP inhibitor: 2.4; HDAC3 inh: 2.4

How did COC(=O)c1ccc2c(=O)n(-c3ccc(OC)cc3)c(=S)[nH]c2c1 do in these assays?
p97 ATPase inh: -2.2; PHOSPHO1 inh: 24.5; UBC9 SUMO inh: 8.1; M18AAP inhibitor: 0.1; HDAC3 inh: 4.2; G6PDH counter: -2.8

What do the screens show for `Oc1ccc2ccccc2c1/C=N/c1nc2c(s1)CCCC2`?
p97 ATPase inh: 4.8; PHOSPHO1 inh: 76.5*; UBC9 SUMO inh: 14.6; M18AAP inhibitor: 15.3; HDAC3 inh: -4.8; G6PDH counter: 39.5

What do the screens show for `Cc1ccc(C(=O)CSc2nc3cc(S(=O)(=O)N4CCOCC4)ccc3o2)cc1`?
p97 ATPase inh: 3.4; PHOSPHO1 inh: 68.0*; UBC9 SUMO inh: -0.6; M18AAP inhibitor: 11.6; HDAC3 inh: 2.0; G6PDH counter: -2.4

What do the screens show for `CCOC(=O)c1sc(NC(=O)Cc2ccc(C)cc2)nc1C`?
p97 ATPase inh: 0.8; PHOSPHO1 inh: 61.8*; UBC9 SUMO inh: -12.5; M18AAP inhibitor: 2.5; HDAC3 inh: 0.3; G6PDH counter: 10.3

What do the screens show for `C=CCn1c(-c2cc(OC)cc(OC)c2)n[nH]c1=S`?
p97 ATPase inh: 1.8; PHOSPHO1 inh: 97.1*; UBC9 SUMO inh: 11.9; M18AAP inhibitor: 7.0; HDAC3 inh: -1.1; G6PDH counter: 10.1

Results for Cc1cn(CCOc2ccc(Cl)cc2)c(=O)[nH]c1=O ?
PHOSPHO1 inh: 20.3; UBC9 SUMO inh: -8.2; M18AAP inhibitor: 0.7; HDAC3 inh: 6.5

How did O=C(Nc1ccc(Cl)cc1)N1CCN(C(=O)C2CCCO2)CC1 (configuration not stated) do in these assays?
PHOSPHO1 inh: 62.8*; UBC9 SUMO inh: 19.1; M18AAP inhibitor: -1.6; HDAC3 inh: 0.0

Results for CCOc1ccc(OCC)c(NC(=O)C2CCN(S(=O)(=O)c3cccc4nonc34)CC2)c1 ?
p97 ATPase inh: -0.2; PHOSPHO1 inh: 9.4; UBC9 SUMO inh: 11.9; M18AAP inhibitor: -4.4; HDAC3 inh: 7.0; G6PDH counter: 5.6

Results for CCOC(=O)Cc1nnc(NC(=O)CSc2nnc3c(n2)[nH]c2ccccc23)s1 ?
p97 ATPase inh: 6.2; PHOSPHO1 inh: 20.9; UBC9 SUMO inh: 1.2; M18AAP inhibitor: 1.7; HDAC3 inh: 64.6*; G6PDH counter: 2.1

What do the screens show for `Cc1cccc(NC(=O)CN2CCN(C(=O)c3cnn(Cc4ccccc4)c3)CC2)c1C`?
HDAC3 inh: -1.1

What do the screens show for `Cc1cc(NS(=O)(=O)c2ccc(NC(=O)CSc3nc4ncc(Br)cc4[nH]3)cc2)nc(C)n1`?
p97 ATPase inh: 5.8; PHOSPHO1 inh: 72.2*; UBC9 SUMO inh: 29.0; M18AAP inhibitor: -18.9; HDAC3 inh: -0.1

Results for Cc1cc(/C=c2/sc3nc4ccccc4n3c2=O)c(C)n1-c1ccccn1 ?
p97 ATPase inh: -1.5; PHOSPHO1 inh: 75.2*; UBC9 SUMO inh: 35.4; M18AAP inhibitor: 1.6; HDAC3 inh: -2.1; G6PDH counter: 10.2

What do the screens show for `Cn1c(=S)[nH]c2ccccc21`?
p97 ATPase inh: -1.6; PHOSPHO1 inh: 73.9*; UBC9 SUMO inh: 27.5; M18AAP inhibitor: -10.2; HDAC3 inh: 19.0; G6PDH counter: -3.0
